IL1B secr inh: inhibitors of inflammasome signaling (IL-1 beta secretion) | THP-1 LPS/ATP IL-1B secretion, AlphaLISA, 16 h; active compounds read low | activity change, % at 57.5 µM | 4.7% of 360,000 active | AID 743279; in the data active = activity change below about -50%; inconclusive = mostly about -30% to -49%
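THP-1 cells pretreated 1 hr with compounds (up to 57.5 uM final), then stimulated with LPS (250 ng/mL final) plus ATP (1.25 mM final); secreted IL-1B measured by AlphaLISA after 16 hr, decreased signal indicating inhibition.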
Chronic BCR inh: blocks chronic active B-cell receptor signaling | ABC-DLBCL IkBa-CBG/CBR reporter, luminescence ratio, 4 h | Potency, µM (highest dose often 46.1 µM), usual class: inhibitors | 0.05% of 340,000 active; active = well fitted inhibition curve with a large enough effect in the signal ratio, with a control signal flat, not every such curve was filed as active; inconclusive = small, poorly fitted or top-dose-only effect, or effect the other way, or a change in a side signal; the % refers to the signal ratio
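Cell line TMD8 (human ABC DLBCL), stably expressing tet-inducible CBG68-IkBa fusion and CBR; IMDM/0.5% FBS; cpd up to 46 uM; dox induction, 4 h, 37C/5% CO2; dual luminescence; green/red ratio; MG132 control.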
DT40 TDP1 CPT: growth inhibition of DT40 Tdp1-/-;hTDP1 cells with camptothecin (screen for TDP1 inhibitors) | chicken DT40 Tdp1-/-;hTDP1 cells + 20 nM CPT, ATP luminescence, 48 h | Potency, µM (top dose mostly 46.2 µM), usual class: inhibitors | 12% of 420,000 active | AID 686979; also: nearly all actives have a fitted effect of over 55% in size
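Chicken DT40 Tdp1-/- cells stably complemented with human TDP1 were seeded at 400 cells/well in medium containing 20 nM camptothecin, exposed to pin-transferred compounds, and grown at 37 °C for at least 48 hr. Viability was read as ATP luminescence.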
SW480 rerep: inducers of DNA re-replication in SW480 colon cancer cells. Potency, µM (top dose mostly 46.1 µM), actives largely listed as activators. SW480 DNA re-replication, Hoechst DNA content imaging, 48 h. 1.8% of 340,000 active; also: nearly all actives have a fitted effect of over 55% in size
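SW480 cells exposed to compounds for 48 hr at 37 C, 5% CO2, then Hoechst-stained 40 min. Nuclear DNA content imaged by fluorescence scanning (405 nm excitation, 500-530 nm emission); re-replication scored as increased high-intensity nuclei.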
MCF10A rereplic: DNA re-replication induction in MCF 10a cells; MCF 10A DNA re-replication, Hoechst nuclear intensity, 48 h; Potency, µM (series often up to 46.1 µM), most hits filed as activators; 2.9% of 350,000 active; AID 624296; also: nearly all actives have a fitted effect of over 50% in size
DT40 TDP1 no CPT: qHTS for Inhibitors of human tyrosyl-DNA phosphodiesterase 1 (TDP1): qHTS in cells in absence of CPT; Potency, µM (doses to about 46.2 µM), usual class: inhibitors; 15% of 420,000 active; AID 686978, 2013; DT40 Tdp1-/- hTDP1 cells, no CPT, ATP luminescence, 48 h; also: nearly all actives have a fitted effect of over 55% in size
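A cellular qHTS used chicken DT40 cells lacking endogenous Tdp1 but carrying stably transfected human TDP1. Compounds were applied without camptothecin, and cell growth kinetics were judged by ATP-dependent luminescence after ≥48 hr.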
Numbers stand for hits; 0 = inactive; ? = inconclusive; - = no result shown; [ ] = remark or other dose. A selection: hits, their analogues and other compounds. The true share with any hit is near 19%. Unless noted, calls follow the shape of the dose curve; as a rule, active = well fitted curve in the direction sought with a large enough effect; inconclusive = small, poorly fitted or top-dose-only effect, or another doubt; inactive = no such curve, though single readings can be large; an effect the other way counts as inactive or inconclusive.

SMILES	IL1B secr inh	Chronic BCR inh	DT40 TDP1 CPT	SW480 rerep	MCF10A rereplic	DT40 TDP1 no CPT
c1ccc2c(c1)sc[n+]2CCC1CCCCC1	-	-	5µM	-	-	2.5µM
CCOC(=O)c1sc(CS(=O)(=O)c2ccc(Cl)cc2)nc1C	0	0	0	?	?	?
O=C(c1cccc(F)c1)N1CCC2(CCCN(Cc3ccccc3)C2)CC1	-	-	0	-	-	0
Cc1ccc(-c2nc(CS(=O)(=O)CC(=O)Nc3cc(F)ccc3F)c(C)o2)cc1	0	0	0	0	0	?
O=C(COC(=O)c1ccccc1N1C(=O)C2C3CCC(C3)C2C1=O)c1ccccc1 (configuration not stated)	0	0	0	0	0	0
Cc1ccc(C)c(Cn2nnc3c(=O)[nH]c(C4CCN(S(=O)(=O)c5ccc(S(=O)(=O)NC6CC6)cc5)CC4)nc32)c1	-54	?	?	0	0	18µM
CCc1nc(N2CCN(C(C)=O)CC2)c(C#N)c2c1COC(C)(C)C2	0	0	0	0	0	0
CCCN(CCC)c1nc(-c2ccccc2F)nc2ccccc12	-	-	0	-	-	?
Cc1cccc2c(N=O)c(O)[nH]c12	?	0	?	?	0	?
Clc1ccc2c(NCc3ccco3)ncnc2c1	0	0	14.6µM	0	0	13µM
CC(=O)Nc1ccc(S(=O)(=O)N(C)CC(=O)N2CCN(C(=O)c3ccco3)CC2)cc1	0	0	0	0	0	0
N#Cc1c(NC(=O)c2ccccc2)sc2c1CCC2	0	?	18.4µM	10µM	?	16.4µM
O=C(COc1coc(CN2CCCc3ccccc32)cc1=O)Nc1ccccc1	0	0	?	0	0	5.8µM
Cc1cccc(N2CCN(C(=O)c3cc(S(=O)(=O)N4CCOCC4)cn3C)CC2C)c1 (configuration not stated)	0	0	?	0	0	0
O=C(NCCC1=CCCCC1)c1ccc2c(c1)sc1nc(-c3ccc(F)cc3)cn12	-	-	0	-	-	?
CC(C)Cc1nnc(NC(=O)CCC(=O)NC2CCCCCC2)s1	0	0	0	0	0	0
COc1ccc(S(=O)(=O)NCc2ccccn2)cc1NC(=O)c1ccc(C)cc1	0	0	7.31µM	0	?	5.17µM
O=C(c1ccccc1)c1c(-c2ccccc2)[nH]n(-c2ccccc2)c(=O)c1=O	0	-	0	0	0	0
COCCCNC(=O)NC(=O)c1ccccc1	0	0	0	0	0	0
Cc1ccc2c(CC(=O)Nc3cccc(Cl)c3C)coc2c1	-	-	0	-	-	0
CC(C)N1CCc2c(sc(NC(=O)CCS(=O)(=O)c3ccccc3)c2C#N)C1	0	?	?	?	?	26µM
CN(Cc1cccc(F)c1)C(=O)CN1CCN(S(=O)(=O)c2ccc3c(c2)OCCCO3)CC1	?	0	0	0	0	0
CC(=O)c1ccc(OCc2cc(C(=O)N(C)C(C)c3ccon3)no2)cc1 (configuration not stated)	0	-	?	0	0	18µM
O=C(NNC(=O)C1CCCC1)c1cc([N+](=O)[O-])cc([N+](=O)[O-])c1	0	0	0	0	0	0
COc1cc(CNC(C)(C)CO)cc(Br)c1OCc1ccccc1	?	?	?	0	0	?
SMILES	IL1B secr inh	Chronic BCR inh	DT40 TDP1 CPT	SW480 rerep	MCF10A rereplic	DT40 TDP1 no CPT
O=C(c1ccc(N2CN(C(=O)c3ccco3)c3nc4ccccc4nc32)cc1)N1CCOCC1	-59	0	13µM	0	0	23µM
Cc1ccc(CN2CCC(C)(Oc3ccc(Cl)cc3)C2)cc1 (configuration not stated)	0	-	?	-	-	?
CCc1nc(SCC(=O)Nc2cccc(C(F)(F)F)c2)c2c(=O)n(C)c(=O)n(C)c2n1	0	0	?	0	0	9.2µM
COC(=O)c1ccc(/C=C/C(=O)c2cccc(OC)c2)cc1	-101.4	?	?	?	?	23.1µM
COc1cc(NC(C)CCCN)c2nc(C)ccc2c1Oc1ccc(F)cc1 (configuration not stated)	0	-	26µM	-	-	10µM
Cc1nc(CC(=O)NCC2Cc3cc(F)cc(-c4ccc(F)c(C)c4)c3O2)cs1 (configuration not stated)	-	-	0[9.04 µM]	-	-	13µM
CC(=O)c1ccc(-c2c(C)cc3oc(=O)cc(-c4ccccc4)c3c2C)cc1	0	0	18.4µM	0	0	23.1µM
Cc1cccc(OCCOC(=O)CN2C(=O)NC3(CCCC3)C2=O)c1	?	0	?	0	0	?
O=C(CN1CCCCCC1)Nc1ccccc1Cl	0	?	0	0	0	0
CC(=O)c1cccc(NC(=O)CCn2nc(C)c(S(=O)(=O)N(C)C)c2C)c1	-	-	?	-	-	0
O=C(Nc1ccccc1)SC1CCCCC1	0	-	0	0	0	0
Fc1ccc(CNC(=S)NC2CCCC2)cc1	-142.2	0	?	?	0	?
CSc1ccccc1NC(=O)CN1CCN(c2ccccn2)CC1	0	0	23.1µM	0	0	?
CCOc1ccc(-c2c[n+]3c(n2-c2ccccc2)CCCCC3)cc1	?	0	0.082µM	0	0	0.0073µM
COc1ccc(OC)c(N2CC(O)(c3ccccc3)[N+]3=C2SCCC3)c1 (configuration not stated)	-51	0	?	0	0	?
COC(=O)c1ccc(CNC(=O)c2ccc(S(=O)(=O)N3CCCC(C)C3)cc2)cc1 (configuration not stated)	0	0	?	0	0	0
CN1CCN(NS(=O)(=O)c2ccc(Cl)cc2)CC1	0	0	0	0	0	0
COc1ccc(-n2c(N)c(C(=O)NCc3ccco3)c3nc4ccccc4nc32)cc1OC	0	?	?	18.4µM	16.4µM	?
COc1ccc(CNC(=O)C/C(C)=N/NC(=O)c2ccc(OC)cc2OC)cc1	-55	0	0	0	0	0
CC(C)C[C@H]1CN(CCCC[C@H]2CNC(=O)C(=O)N2CCc2ccc(O)cc2)C(=O)C(=O)N1CCC1CCCCC1	0	-	0	-	-	0
CCN(CC)S(=O)(=O)c1cccc(NC(=O)c2ccc(-n3nc(C)cc3C)cc2)c1	?	0	?	0	0	23µM
